# PubChem BioAssay (NCATS)
# Results filed as inconclusive are left out. Unmarked numbers belong to inactive results. The source made the active and inactive calls. Calls come from the whole dose curve; as a rule, active = well fitted inhibition curve with a large enough effect; inconclusive = small, poorly fitted or top-dose-only effect; inactive = flat fitted curve, though single readings scatter. *1 amine or outer side, *2 acyl side, *3 side chain or, on linkers, in order; H or OH if unused. Where a SMILES comes first, the peptide text is derived from it. [ ]: non-standard residue; d: D form. X4 = CC(C)=CCc1cc(C(O)C(N[*:1])C(=O)[*:2])ccc1O
# Experiment: P-glycoprotein substrates identified in KB-8-5-11 adenocarcinoma cell line, qHTS therapeutic library screen (AID 1346987); note: nearly all actives have a fitted effect of over 65% in size
# Settings: KB-8-5-11 (P-gp overexpressing) viability, CellTiter-Glo, 72 h; series mostly up to 44.5 µM; activity change, negative = cytotoxicity: at the top concentration
# Summary of the method: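 KB-8-5-11: colchicine-selected sub-line of KB-3-1 over-expressing P-gp; assay medium lacked colchicine. 72 h drug exposure at 37 degree C, CellTiter-Glo.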
# % is set by controls: 0 for no effect and ±100 for the full control effect; potency is the fitted concentration of half-maximal effect.
SMILES,Potency,"activity change, negative = cytotoxicity",outcome
COc1cc(OC)c(/C=C/S(=O)(=O)Cc2ccc(OC)c(NCC(=O)O)c2)c(OC)c1,461 nM (active),,
COC(=O)/C=C/C12COC(C)(C)C1C(O)C(OC(C)=O)C1(C)C2CCC2(C)C(c3ccoc3)OC(=O)C3OC321 (stereo unspecified),,0.389% [at 17.3 µM],
CNS(=O)(=O)c1ccccc1Nc1nc(Nc2ccc(N3CCN(C)CC3)cc2OC)ncc1Cl,651 nM (active),,
CCc1cccc(CC)c1NC(=O)c1nn(C)c2c1CCc1cnc(Nc3ccc(C(=O)NC4CCN(C)CC4)cc3OC(F)(F)F)nc1-2,3550 nM (active),,
O=S(=O)(NCC1CC1)c1ccc(Nc2nccc(N3CCCc4cc(O)ccc43)n2)cc1,9200 nM (active),,
COC(=O)c1cc(OC)c(O[C@@H]2O[C@@H](C)[C@H](O)[C@@H](O)[C@H]2O)c(OC)c1,,5.18%,
CC(C)=CCc1cc(C(O)C2NC(=O)CNC(=O)C(Cc3c[nH]c4ccccc34)NC(=O)C3CCCN3C(=O)CNC(=O)C(C(C)C)NC(=O)CNC2=O)ccc1O (stereo unspecified) (cyclo(G[X4]GVGPW); configuration not given here),,-0.495% [at 9.29 µM],
c1ccc(-c2csc(N3CCOCC3)n2)cc1,,,inactive
O=C(Nc1ccc(S(=O)(=O)Nc2nccs2)cc1)C(c1ccccc1)c1ccccc1,,7.58%,
Cc1ccc(NC(=O)c2ccc(CN3CC[C@H](N(C)C)C3)c(C(F)(F)F)c2)cc1Nc1nccc(-c2cncnc2)n1,,-10.1% [at 17.3 µM],
CC(=O)O[C@H]1CC[C@H](C)[C@@]2(C)[C@H](OC(C)=O)c3c(C)coc3C(=O)[C@H]12,,-26.7%,
